HT1080 IDH1KD tx: qHTS for induction of synthetic lethality in tumor cells producing 2HG: qHTS for the HT-1080-IDH1KD cell line; AID 686971, 2013; Potency, µM (top dose mostly 46.1 µM), inactives show at the top dose activity, negative = toxicity, actives largely listed as cytotoxic; actives 2% (n = 360,000); HT-1080 IDH1 knockdown viability, ATP luminescence, 48 h;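 also: potency is read from the fitted curve at half-maximal effect; 0% = DMSO wells and -100% = cell-free medium wells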
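Assay cells: HT-1080 with IDH1 knockdown, 750 per well, RPMI/5% FBS. Exposure: 48 h at 37 °C following 2 h pre-incubation. Read: CellTiter-Glo luminescence; fitted concentration-response, curve class assigned.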
TDP1 cell noCPT: qHTS for Inhibitors of human tyrosyl-DNA phosphodiesterase 1 (TDP1): qHTS in cells in absence of CPT; DT40 Tdp1-/- hTDP1 cells, no CPT, ATP luminescence, 48 h; Potency, µM (series often up to 46.2 µM), for the others: at the highest dose activity change, negative = growth inhibition, usual class: inhibitors; actives 15% (n = 420,000); AID 686978, 2013; also: potency is read from the fitted curve at half-maximal effect; nearly all actives have a fitted effect of over 55% in size
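No-CPT arm: Tdp1-/-;hTDP1 DT40 cells (400/well) plus compounds, incubated ≥48 hr at 37 °C. Readout CellTiter-Glo luminescence.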
TDP1 cell CPT: qHTS for Inhibitors of human tyrosyl-DNA phosphodiesterase 1 (TDP1): qHTS in cells in presence of CPT | Potency, µM (top dose mostly 46.2 µM), without a hit: at the highest dose activity change, negative = growth inhibition, actives largely listed as inhibitors | AID 686979, 2013 | actives 12% (n = 420,000) | chicken DT40 Tdp1-/-;hTDP1 cells + 20 nM CPT, ATP luminescence, 48 h; also: potency is read from the fitted curve at half-maximal effect; nearly all actives have a fitted effect of over 55% in size
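Chicken DT40 Tdp1-/- cells stably complemented with human TDP1 were seeded at 400 cells/well in medium containing 20 nM camptothecin, exposed to pin-transferred compounds, and grown at 37 °C for at least 48 hr. Viability was read as ATP luminescence.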
HT1080NT lethal: qHTS for induction of synthetic lethality in tumor cells producing 2HG: qHTS for the HT-1080-NT fibrosarcoma cell line | HT-1080-NT fibrosarcoma viability, CellTiter-Glo ATP luminescence, 48 h | Potency, µM (doses to about 46.1 µM), without a hit: top-dose activity, negative = less viability, actives largely listed as cytotoxic | actives 1.6% (n = 360,000) | AID 686970, 2013;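 also: NT is the 2HG producing partner of a matched IDH1 knockdown line; potency is read from the fitted curve at half-maximal effect; 0% = DMSO-treated cells and -100% = media-only wells without cells; nearly all actives have a fitted effect of over 55% in size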
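Viability of the 2HG-overproducing fibrosarcoma line after 48 hours of compound exposure at 37 degrees C was determined by luminescence with CellTiter-Glo, and concentration-effect curves were then fitted and categorized.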
ELG1 repair inh: qHTS screen for small molecules that inhibit ELG1-dependent DNA repair in human embryonic kidney (HEK293T) cells expressing luciferase-tagged ELG1; Potency, µM (highest dose often 46.1 µM), without a hit: top-dose activity change, negative = inhibition, most hits filed as inhibitors; HEK293T ELG1-luciferase reporter, luminescence, 16 h; DNA damage induced by 5-fluorouridine; actives 2.3% (n = 330,000); also: potency is read from the fitted curve at half-maximal effect; nearly all actives have a fitted effect of over 55% in size
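Step one: seed 2,000 cells per well. Step two: pin-transfer compound or DMSO alongside 5-fluorouridine. Step three: incubate 16 hr, 37 °C, 5% CO2. Step four: add ONE-Glo, wait 30 min, read luminescence.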
IL-1B inflam inh: qHTS for Inhibitors of Inflammasome Signaling: IL-1-beta AlphaLISA Primary Screen; THP-1 LPS/ATP IL-1B secretion, AlphaLISA, 16 h; active compounds read low; activity change, % at 57.5 µM; actives 4.7% (n = 360,000); in the data active = activity change below about -50%; inconclusive = mostly about -30% to -49%
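Secreted IL-1B measured by AlphaLISA bead assay after 16 h compound exposure of THP-1 cells; compounds (final up to 57.5 uM) added 1 h before LPS (250 ng/mL) and ATP (1.25 mM) stimulation; lower signal means less secretion.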
The depositor's hits bear a star; ? = inconclusive; . = no result shown. The list is not random: actives were taken first. Their share in the collection is about 19%. Unless noted, calls follow the shape of the dose curve; as a rule, active = well fitted curve in the direction sought with a large enough effect; inconclusive = small, poorly fitted or top-dose-only effect, or another doubt; inactive = no such curve, though single readings can be large; an effect the other way counts as inactive or inconclusive. Unless noted, % is scaled to controls: 0 for no effect and ±100 for the full control effect.

SMILES	HT1080 IDH1KD tx	TDP1 cell noCPT	TDP1 cell CPT	HT1080NT lethal	ELG1 repair inh	IL-1B inflam inh
CC(C)CN(C(=O)c1cccc(S(=O)(=O)N2CCN(Cc3ccccc3)CC2)c1)C1CCS(=O)(=O)C1 (stereo not drawn)	2%	?	?	-1%	2%	3
COc1ccc(/C=C/C(=O)NCC2Cc3cccc(-c4nc(C)cnc4C)c3O2)cc1OC (stereo not drawn)	.	-4%	9%	.	.	.
O=C1C=C(/C=C/C2C=CC=CC2)C[C@@H](c2ccc(Cl)cc2)C1 (stereo partly drawn)	-11%	?	?	-14%	16%	-3
CN(C)c1ccc(-c2cccc3nccn23)cc1	?	15µM*	?	-25%	.	31
O=C(NS(=O)(=O)Oc1ccccc1F)OC[C@@H]1CCCN2CCCCC12 (stereo partly drawn)	17%	-5%	-4%	0%	3%	-13
CCN(CC)c1nc2cc(OC)ccc2cc1C#N	-5%	16µM*	21µM*	4%	-20%	1
O=C(CSc1nc2nn(-c3ccccc3)c(=O)c-2c2n1CCCCC2)Nc1cccc(F)c1	-11%	?	?	-16%	?	?
CC(=O)N1C(=O)C2(C(C#N)=C(N)Oc3n[nH]c(-c4ccccn4)c32)c2ccccc21 (stereo not drawn)	16%	18µM*	?	-7%	13%	5
CC(C)(C)OC(=O)N[C@@H](C(=O)OC(C)(C)C)c1ccc2ccccc2c1	6%	23µM*	?	7%	26%	15
Cc1nc2sc(C(c3cccs3)N3CCN(Cc4ccccc4)CC3)c(O)n2n1 (stereo not drawn)	-1%	-4%	23µM*	0%	5%	-28
O=C(CSc1nnc(CNC(=O)c2cccc(C(F)(F)F)c2)o1)NC1CCCCC1	1%	15%	-2%	18%	-5%	11
CN(CC(=O)Nc1cccc(F)c1)C(=O)c1ccccc1OCCOc1ccccc1	-4%	?	?	0%	-15%	?
Cc1ccc(F)c(S(=O)(=O)NC(=O)C2(C)CCN2C(=O)Cc2cccc3ccccc23)c1 (stereo not drawn)	0%	-3%	-21%	20%	.	39
COC[C@@H]1CCCN1c1ccc2c(c1)O[C@@H](COCc1ccccc1)CN([C@H](C)c1ccccc1)S2(=O)=O	-2%	23µM*	?	-18%	.	-20
COc1ccc(Cl)cc1CNC[C@H]1O[C@@H](n2ccc(N)nc2=O)[C@H](O)[C@@H]1O	-2%	9%	4%	-1%	.	-14
CCOc1ccc(-n2c(=O)c3c(C)c(C(=O)N(C)C)sc3n(Cc3cc(C)ccc3C)c2=O)cc1	.	1%	3%	.	.	.
C/C(=N\Nc1cc(N2CCOCC2)ncn1)c1ccccc1	-9%	?	23µM*	-9%	?	-79*
Cc1ccccc1NC(=O)Cn1nnc2sc3c(c2c1=O)CC(C)(C)OC3	-1%	-19%	-28%	-11%	0%	9
Cc1nn(-c2ccccc2)c2c1C1(C(=O)N3c4c(cccc41)C(C)CC3(C)C)C(C#N)=C(N)O2 (stereo not drawn)	?	?	?	?	-15%	-26
COc1ccc(OC)c(S(=O)(=O)Nc2ccc(-c3ccc4nncn4n3)cc2)c1	16µM*	2.1µM*	2.1µM*	23µM*	-15%	-1
CC/C(=C\C(=O)c1ccncc1)Nc1ccc(Br)cc1	-8%	?	?	0%	1%	-67*

High-throughput results deposited in PubChem by National Center for Advancing Translational Sciences (NCATS).
